PubChem BioAssay (NCI)
Where “and” joins values, the source holds several entries; their conditions need not be identical. Equal entries are not always repeated. The panel holds about 79,000 compounds, 15% with a hit somewhere; the sample as a whole holds those more often. Rule as the data show it: active = growth inhibition above about 70%; inactive = the rest. Where a SMILES comes first, the peptide text is derived from it. [ ]: non-standard residue; d: D form. ξ: configuration not given here. ξF = NC(Cc1ccccc1)C(=O)O

Tests used:
[1] = NCI Yeast Anticancer Drug Screen. Data for the rad50 strain (AID 155);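 also: 0% = growth of vehicle-only cultures of the same strain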; conditions: S. cerevisiae rad50 strain growth inhibition; at 50.0 µM; hits give high values
Method in brief: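 Compounds were tested on a yeast strain with an engineered DNA damage repair alteration; the reported value is growth inhibition normalised to vehicle treatment.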

[2] = NCI Yeast Anticancer Drug Screen. Data for the mec2-1 strain (AID 157); conditions: S. cerevisiae mec2-1 strain, at 50.0 µM, hits give high values
Method in brief: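 Using mec2-1 yeast: add compound, measure growth, express inhibition versus vehicle-treated cultures.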

[3] = NCI Yeast Anticancer Drug Screen. Data for the sgs1 mgt1 strain (AID 161);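 also: 0% = growth of cultures given vehicle only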; conditions: S. cerevisiae sgs1 mgt1 strain, at 50.0 µM, hits give high values
Method in brief: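 Growth of a repair-deficient yeast mutant was monitored after compound treatment and expressed as inhibition relative to vehicle-treated cultures.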

[4] = NCI Yeast Anticancer Drug Screen. Data for the cln2 rad14 strain (AID 165);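 also: 0% = growth equal to vehicle treated cultures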; conditions: S. cerevisiae cln2 rad14 strain, at 50.0 µM, hits give high values
Method in brief: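 Yeast strain cln2 rad14, bearing defects in cell cycle control and DNA repair, serves as the test system; values reflect growth inhibition compared with vehicle.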

[5] = NCI Yeast Anticancer Drug Screen. Data for the bub3 strain (AID 167); conditions: S. cerevisiae bub3 mutant strain, at 50.0 µM, hits give high values
Method in brief: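 Growth of a checkpoint-deficient yeast mutant is measured after compound exposure. Values represent inhibition relative to vehicle.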

[6] = NCI Yeast Anticancer Drug Screen. Data for the mlh1 rad18 strain (AID 175); conditions: S. cerevisiae mlh1 rad18 strain growth inhibition; at 50.0 µM; hits give high values
Method in brief: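 Steps: expose repair-defective yeast to compound; measure growth; express inhibition against vehicle-treated controls.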

Measured: growth inhibition

COc1cc([N+](=O)[O-])c(S(=O)(=O)O)cc1N
inactive: [1] -7.95% and 30.1% | [2] 22.8% and 6.65% | [3] -11.8% and -0.8% | [4] -23.7% and 16.8% | [5] 7.2% and 16.3% | [6] -0.75% and 38.9%

C=CCOC(=O)C(C)OC(=O)C(C)O (configuration not stated)
inactive: [1] 35.3% and 15.3% | [2] 11.8% and 10.6% | [3] 13.6% and -3.75% | [4] 11.6% and -4% | [5] 6.85% and -0.4% | [6] 9.85% and 1.9%

COc1cc2c(cc1OC)C1Cc3cc(OC)c(OC)cc3C(C2)N1C
inactive: [1] 23.4% and -37.9% | [2] 4.4% and -16.9% | [3] -6.2% and -5% | [4] 6.8% and 2.6% | [5] -5.25% and -3.2% | [6] -45% and -24.2%

Cc1cc(=O)[nH]c2ccccc12
inactive: [1] 26.6% and 14% | [2] -6.3% and -2.8% | [3] -7.8% and -30.9% | [4] 6.3% and 21.8% | [5] 7.05% and -10.1% | [6] 6.45% and 12.5%

CC(=O)/C=C/C1=C(C)CCCC1(C)C
inactive: [1] -21.8% and 11.2% | [2] -8.35% and -10.9% | [3] -18.1% and -19.4% | [4] -14.7% and 8.05% | [5] -20.9% and 0.5% | [6] 11.8% and -2.2%

NCC(=O)NC(Cc1ccccc1)C(=O)O (configuration not stated) (H-Gly-[ξF]-OH)
inactive: [1] -28.9% and -14.6% | [2] -14.6% and -12.2% | [3] -1% and -20.6% | [4] -3.9% and -2.65% | [5] -8.25% and -10% | [6] -3.75% and -13.3%

COc1ccc2c(c1OC)CN(C)CCc1cc3c(cc1C(=O)C2)OCO3
inactive: [1] -5.15% and -35.8% | [2] 15.7% and -17.1% | [3] -0.5% and -14.6% | [4] 49.6% and 11.8% | [5] 7.7% and -18.5% | [6] -29.9% and -8.35%

O=C(O)/C=C(/Oc1ccc(Cl)cc1Cl)C(=O)O
inactive: [1] 5.8% and 19.7% | [2] -3.25% and 6.45% | [3] 6.35% and 9.85% | [4] -19.9% and 15.4% | [5] 17.9% | [6] 11.8% and 19.7%

O=c1[nH]c(=O)n(C2OC(CO)C(O)C2O)c2ncncc12 (configuration not stated)
inactive: [1] 3.15% and 12.4% | [2] 5.7% and 4.75% | [3] 31.2% and -0.75% | [4] 4.9% and 8.8% | [5] 16.4% and -30.4% | [6] -39.8% and -25.5%

CC(=O)NC(Cc1ccccc1)C(=O)O (configuration not stated)
inactive: [1] 11.1% and -7.55% | [2] -3% and -7.6% | [3] 15.7% and 4.25% | [4] 6.3% and -52.9% | [5] 6.25% and -14.1% | [6] -18.3% and -27.1%

CC(=O)OCC1OC(n2cnc3c(N)ncnc32)C(OC(C)=O)C1OC(C)=O (configuration not stated)
inactive: [1] 3.05% and 8.1% | [2] -8.9% and -3.3% | [3] 18.8% and 0.2% | [4] 14.2% and 11.4% | [5] 5.3% and -0.8% | [6] 18.1% and -0.25%

NC(=O)CC(N)C(=O)O (configuration not stated)
inactive: [1] -4.4% and -5.3% | [2] -30.1% and -1.65% | [3] -10.8% and -4.4% | [4] -1% and 11.7% | [5] 1.5% and -13.7% | [6] 0.7% and 2.65%

O=C(O)C(Cc1ccc(O)cc1)NS(=O)(=O)Cc1ccccc1 (configuration not stated)
inactive: [1] -12.8% and 7.15% | [2] -5.85% and 17.5% | [3] -3.1% and 14.7% | [4] 0.4% and -22.2% | [5] -55.3% and 19.9% | [6] -19.1% and 3.8%

C1CCC(N2CN(C3CCCCC3)C2)CC1
inactive: [1] 7.7% and 0.05% | [2] -11.9% and 0.5% | [3] -17.1% and -8.8% | [4] -14.5% and 10.3% | [5] -8.85% and -19.4% | [6] -31.8% and 18%

NC(=O)Nc1ccc(Cl)cc1
inactive: [1] -17.2% and 22.5% | [2] -11.8% and -9.35% | [3] -24.8% and -5% | [4] -17.9% and -12.5% | [5] -4.2% and -17.1% | [6] -10.9% and 15.4%

O=[N+]([O-])c1ccccc1S(=O)(=O)Oc1ccccc1
inactive: [1] 10.1% and 54.7% | [2] 2.5% and -9.2% | [3] 5.45% and 46.3% | [4] -12.9% and 1% | [5] -8.65% and -14.5% | [6] 5.25% and 32.4%

O=P(O)(O)Oc1ccccc1
inactive: [1] -10.4% and -8.3% | [2] -6.25% and 6.05% | [3] -16.7% and 6.55% | [4] -9.8% and -9.95% | [5] -0.05% and -3.3% | [6] -12.1% and 9.2%

COc1cc2c(cc1OC)C(=O)C1COC(=O)C1C2 (configuration not stated)
inactive: [1] -17% and 0.6% | [2] -18.8% and -11.5% | [3] -8.7% and 14.8% | [4] -11.9% and 5.05% | [5] -6.2% and -4.85% | [6] 0.55% and 12.2%

CCc1ccc(N)cc1
inactive: [1] -16.4% and -3.75% | [2] -16.6% and 4.3% | [3] -23.4% and -4.25% | [4] -5.55% and -28.5% | [5] -16.5% and -11.1% | [6] -16.7% and 4.35%

Cc1cc(N(C)C)nc(N(C)C)n1
inactive: [1] -4.75% and -1.7% | [2] -4.7% and -14.8% | [3] -1.5% and -5.25% | [4] -0.9% and -33.3% | [5] 10.9% and -7.15% | [6] 8.25% and -10.1%

NNS(=O)(=O)c1ccc(Cl)cc1
inactive: [1] -3.5% and 13.2% | [2] -19.1% and 2.45% | [3] -5.45% and 6.6% | [4] 13.4% and -4.4% | [5] 22.9% and 9.8% | [6] -8.3% and 7%

CCOC(=O)CC1(O)C=CC(=O)C=C1
inactive: [1] 9.25% and 14.2% | [2] 0.5% and -5.6% | [3] 0.55% and -5.1% | [4] 15.1% and 21.2% | [5] 6.65% and 22.9% | [6] -6.2% and 36.4%
